Assay outcomes from PubChem BioAssay.
Only some compounds are listed: those with a hit (about 9.6% of all), similar ones and a draw of the others.
Cav32 inh = Cav3.2 calcium influx blockers – cell-based, Fluo-4 calcium fluorescence, FDSS, MLSMR library, primary screen | hit rate 4% among 100,000 | Voltage-dependent T-type calcium channel subunit alpha-1H (Homo sapiens), O95180 | AID 449739, 2010 | Cav3.2-expressing cells; stronger effect = lower value | B-score at 10 µM;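 active = single-dose well whose peak fluorescence ratio is a statistical outlier from its plate by either plate-standardised score or position-corrected B-score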
PostGolgi ctrl = growth inhibition of yeast control strain, primary screen, counter-screen for post-Golgi transport modulator project | inhibition, % at 10 µM | hit rate 5% among 98,000 | efflux-deficient yeast background strain, growth absorbance A615, 16 h
PostGolgi yeast = phenotypic screen on post-Golgi transport, primary screen; post-Golgi transport phenotypic cell assay; inhibition, % at 10 µM; hit rate 0.9% among 98,000;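 also: yeast cells grown in 1536-well plates; yeast grown about 18 h at 30C before absorbance read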
DAT uptake mod = changed hDAT dopamine uptake under cocaine IC80, either direction, primary screen, cocaine antagonist project, cell-based, LLC-PK1 hDAT, [14C]-dopamine uptake, MLSMR; Sodium-dependent dopamine transporter (Homo sapiens), Q01959; B-score at 10 µM; hit rate 1.3% among 110,000; LLC-PK1 hDAT cells, [14C]-dopamine uptake with cocaine IC80; actives deviate in either direction;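 active = Z score or B-score, a plate-position-corrected score, falls beyond the plate's 99.7% confidence bounds, in either direction; inactive = both scores lie inside the 99.7% bounds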;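 also: scored against the spread of the other compound wells on the same plate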
PLAP act = PLAP enzyme activators, biochemical, luminescence, HTS | purified PLAP enzyme, luminescent substrate read-out; stronger effect = higher value | activation fold at 20 µM | hit rate 1.2% among 96,000; in the data active = activation fold above about 2
Target sequence (P05187 whole entry, looked up): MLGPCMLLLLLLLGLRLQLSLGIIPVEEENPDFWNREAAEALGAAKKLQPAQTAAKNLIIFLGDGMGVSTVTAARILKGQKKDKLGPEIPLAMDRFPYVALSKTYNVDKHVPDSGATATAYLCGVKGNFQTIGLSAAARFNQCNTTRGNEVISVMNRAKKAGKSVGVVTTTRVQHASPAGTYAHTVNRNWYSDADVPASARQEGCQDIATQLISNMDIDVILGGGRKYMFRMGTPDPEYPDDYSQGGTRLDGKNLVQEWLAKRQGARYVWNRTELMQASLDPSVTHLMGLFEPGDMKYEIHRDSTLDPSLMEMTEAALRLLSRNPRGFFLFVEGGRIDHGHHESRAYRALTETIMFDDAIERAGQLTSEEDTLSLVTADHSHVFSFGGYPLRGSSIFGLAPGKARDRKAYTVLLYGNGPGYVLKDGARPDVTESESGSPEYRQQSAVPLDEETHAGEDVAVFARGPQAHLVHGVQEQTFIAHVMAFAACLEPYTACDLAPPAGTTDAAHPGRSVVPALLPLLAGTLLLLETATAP
* = called active by the depositor; x = no result given. Rule as the data show it, unless noted: active = inhibition above about 30%; inactive = the rest.

SMILES	Cav32 inh	PostGolgi ctrl	PostGolgi yeast	DAT uptake mod	PLAP act
CCCC(c1nnnn1CC1CCCO1)N1CCN(c2nc3ccccc3s2)CC1 (stereo not given)	-0.62	x	x	0.16	x
CCSc1nc2c(sc3nc(C)cc(C)c32)c(=O)[nH]1	x	42*	-7	x	1.6
CSc1cc(-c2ccccc2)n(Cc2ccc(Cl)cc2Cl)c(=O)c1C#N	-0.56	-4	-9	0.45	0.7
CCOC(=O)c1cnc2ccc(C)cc2c1Sc1ccccc1	-0.82	31*	3	0.52	1.3
CCOC(=O)Cc1csc(NC(=O)c2cccs2)n1	-5.4*	-4	-1	0.072	1.1
CCN1CCN(c2c(C(=O)c3ccc(OC)cc3)cnc3ccccc23)CC1	-0.28	x	x	1.3	x
COCCN=C1Sc2nc3ccc(C)cc3cc2CN1Cc1ccco1	-1.7	4	5	3.2*	2*
O=C(N/N=C/c1cccc(Oc2ccccc2)c1)c1ccccc1Br	-2.8	33*	-4	0.52	0.9
O=c1c2ccccc2nc2n1CC/C2=C\c1ccccc1[N+](=O)[O-]	0.14	7	0	-0.0042	1
COc1cc(C2N(c3ccccn3)C(=O)C3CCCN32)cc(OC)c1OC (stereo not given)	0.27	6	22	-7.9*	1
Clc1cccc(CON/C=N/c2ncnc3sccc23)c1	-2.3	35*	21	0.23	0.8
O=C(NCc1nc2ncc(Br)cc2[nH]1)c1ccccc1	-0.027	4	-10	-7.3*	1.6
COc1ccc(C(CCN2CCCC(C)C2)c2c(OC)cc(OC)c3c2OC(=O)CC3c2cc(OC)c(OC)c(OC)c2)cc1 (stereo not given)	-0.98	x	x	-0.33	x
CC(C)Cn1c2ccccc2c2cc(C(=O)O)ccc21	0.77	26	29	0.67	0.9
CNC(=S)N(Cc1ccc2c(c1)OCO2)C1CC(=O)N(c2ccc(F)cc2)C1=O (stereo not given)	-4*	-2	0	-0.58	0.9
COc1cc(Cl)c(S(=O)(=O)NCc2ccccn2)cc1Cl	1.5	0	-6	-1.6	2.3*
CC1CC2(CCCCC2)Nc2c1ccc1ccccc21 (stereo not given)	-0.88	x	x	0.24	x
COC(=O)Nc1ccc(S(=O)(=O)N2CCN(C)CC2)cc1	0.21	-1	4	-0.31	1.1
CCOC(=O)CN1CC23C=CC(O2)C(C(=O)Nc2ccc(F)c(C)c2)C3C1=O (stereo not given)	0.42	36*	7	-0.42	1.7
CC(C)CCn1c(N2CCN(c3cccc(Cl)c3)CC2)nc2c1c(=O)[nH]c(=O)n2C	-8.5*	35*	3	0.059	x
CN(c1ccc(C(=O)NCCSCc2ccccc2)cc1)S(=O)(=O)c1ccccc1	-3.3	5	0	0.36	0.9
O=c1[nH]c2cc(Br)cnc2nc1/C=C(\O)c1ccc(F)cc1	-1.5	8	-1	0.046	1
CCC(NC(=O)NCc1cccnc1)(C(F)(F)F)C(F)(F)F	-0.053	3	-1	-0.056	1
COc1cccc(OC)c1OCCCc1c(C)n[nH]c1C	0.24	-6	3	0.98	1.1
CC1(C)CC(=O)C2(CC3=C(CC(C)(C)CC3=O)O2)C(=O)C1	-0.67	6	6	-0.17	1.2
SMILES	Cav32 inh	PostGolgi ctrl	PostGolgi yeast	DAT uptake mod	PLAP act
CCN1CCCC1CNC(=O)Cn1cnc2sc(C)c(S(=O)(=O)N3CCC(C)CC3)c2c1=O (stereo not given)	-0.53	x	x	-1	x
COCCn1c(=S)[nH]c2cc(C(=O)NC(C)C)ccc2c1=O	-0.53	-2	4	-0.0094	0.9
CCOCCCn1c(=NC(=O)c2cccnc2)c(C(=O)OCC)cc2c(=O)n3ccccc3nc21	4.2*	6	26	0.38	1.3
Cc1nc2sc(C(c3cccs3)N3CCN(C(=O)c4ccco4)CC3)c(O)n2n1 (stereo not given)	-0.51	0	2	-0.067	1.2
Cn1c(=O)n(CCCOc2ccc(Cl)cc2)c2ccccc21	-1.1	49*	5	0.63	1.5
CCN(Cc1cc2ccc(C)cc2[nH]c1=O)C(=O)c1ccncc1	0.49	44*	-12	1.3	1.3
O=C(c1ccccc1Cl)N1N=C(c2ccc(Br)cc2)CC1c1nc2ccccc2[nH]1 (stereo not given)	-3.6	64*	8	0.81	0.9
CN1C(=O)N2CN(C3CCCCC3)CN3C(=O)N(C)C1C23 (stereo not given)	0.29	1	4	0.34	0.8
COc1cc(OC)cc(C(=O)NC(=S)NCCc2ccccc2)c1	-0.14	9	19	-0.096	1.1
COCCNc1nc(SCc2ccccc2)nc2sc3c(c12)CCC3	-4.5*	15	1	0.27	1
C=CCn1c(SCC(=O)NCc2cccs2)nnc1C1CCCCC1	0.16	-1	-7	-0.23	0.9
COc1cccc2c(=O)n(CC(=O)Nc3cccc(F)c3)ccc12	0.87	26	-8	-0.33	0.7
O=C(c1cc(Cl)ccc1Cl)N1CCOCC1	0.44	12	1	0.18	1.1
CCCCSc1ncc(C(=O)OCC)c(N)n1	-4.6*	x	x	0.85	x
COc1ccc(C(C(=O)NC2CCCCC2)N(CC2CCCO2)C(=O)CNC(=O)c2ccco2)cc1 (stereo not given)	-0.9	4	-5	-0.081	1.6
OCCCc1nc2n(n1)C(c1cccs1)C=C(c1ccc(Br)cc1)N2 (stereo not given)	-7.9*	19	-12	-0.76	1.4
c1ccc2sc(Cc3nnc4n3CCCCC4)nc2c1	0.23	41*	-2	1	0.9
O=C(NCC1CCCO1)c1ccc(N2CCCCC2)nc1 (stereo not given)	-0.6	8	7	0.89	1
Cc1cccc(NS(=O)(=O)c2cc(C(=O)N3CCN(C)CC3)ccc2C)c1	-1.1	32*	-4	0.82	1.4
CNc1nc(SCc2ccccc2)nc(N2CCOCC2)n1	-1.1	15	5	0.18	0.8
COc1cc(-c2cn(S(=O)(=O)c3cccc4nsnc34)nc2N)cc(OC)c1OC	0.063	7	4	2	1.8
Cc1cc(NCCC(C)C)n2nc(C)c(-c3ccccc3)c2n1	-0.36	53*	-1	-0.35	1
Cc1[nH]n(-c2ccccc2)c(=O)c1C=Nc1cnc2ccccc2c1	-0.59	-3	6	-0.15	2.1*
O=C(NC12CC3CC(CC(C3)C1)C2)N1CCC(O)(c2ccc3c(c2)OCO3)CC1	-0.24	10	3	1.2	1
COc1cccc(CNn2c(-c3cccc(C)c3)nc3ccccc3c2=O)c1	-2.4	36*	4	-0.53	1.7
CCC1CCCCN1C1Sc2ccc(C(=O)OC)cc2NC1=O (stereo not given)	-1.3	40*	8	1	1.3
COc1ccc(-n2c(SCc3ccc(C#N)cc3)nnc2-c2ccccn2)cc1	0.91	13	-3	1	1.3
CCC(=O)N1CCN(c2ccc(Cl)cc2NC(=O)Cc2ccccc2)CC1	-6*	18	19	0.47	1.4
